Results as given in PubChem BioAssay (NCATS).
Inconclusive results are not listed. Unmarked numbers belong to inactive results. Calls of active or inactive are those of the source. Calls follow the shape of the dose curve; as a rule, active = well fitted curve in the direction sought with a large enough effect; inconclusive = small, poorly fitted or top-dose-only effect, or another doubt; inactive = no such curve, though single readings can be large; an effect the other way counts as inactive or inconclusive.

These compounds were tested against Aldehyde dehydrogenase, mitochondrial (Homo sapiens) (UniProt P05091) (assay: qHTS for Inhibitors of the Aldehyde Dehydrogenase Family (ALDH2) Primary screen (AID 2061308;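 also: plate controls were vehicle for no effect and reference inhibitor for full effect; nearly all actives have a fitted effect of over 55% in size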)). Settings: ALDH2 enzyme inhibition qHTS, 1536-well; series mostly up to 56 µM; activity change, negative = inhibition: at the top concentration.

Row | Compound | activity change, negative = inhibition | Potency
1 | Cn1nnnc1Sc1ncnc2scc(-c3ccccc3F)c12 | 9.21% | –
2 | O=C(O)CCc1cc(F)c(S(=O)(=O)N2CCN(S(=O)(=O)c3ccc4c(c3)OCCO4)CC2)cc1F | 2.44% | –
3 | CCCCN1C(=O)c2ccccc2NC1c1ccc(OC)c(COc2c(C)cc(NC(C)=O)cc2C)c1 (stereo not given) | -1.86% | –
4 | Cc1ccc(S(=O)(=O)Nc2ccccc2C(=O)Nc2ccc(-c3ccccc3)nc2)cc1 | 0.142% | –
5 | O=C(Oc1cccnc1)c1cccs1 | 7.24% | –
6 | CCN1CCCC1Cn1c(-c2ccccc2)nc2c(NC3CCCCC3)nc(C)nc21 (stereo not given) | 4.21% | –
7 | O=S(=O)(c1ccc(C(F)(F)F)cc1)N1CCN(S(=O)(=O)c2ccc3c(c2)OCCO3)CC1 | 6.07% | –
8 | CN(C)c1cccc(-c2ncc(F)c(N3CCC(C(N)=O)CC3)n2)c1 | -21.6% | –
9 | C/C=C/C(=O)OC1/C=C/C(O)C(OC(C)=O)CCC(=O)OC1C (stereo not given) | -0.435% | –
10 | Fc1cnc(-c2ccccc2C(F)F)nc1NCc1ccc(-c2cccnc2)cc1 | 18.2% | –
11 | Cc1ccc(C)n1-c1cccc(-c2nn[nH]n2)c1 | -12.2% | –
12 | Cc1ccc(NS(=O)(=O)c2ccc3c(c2)CCC(=O)N3)cc1C | 1.15% | –
13 | CCOc1ccc(C(C)CNC(=O)c2cc3sccc3n2Cc2ccccc2)cc1OCC (stereo not given) | 13.9% | –
14 | Cc1ccccc1-c1ccc(NC(=O)c2cccs2)cn1 | 5.3% | –
15 | Oc1c(C(Nc2ccccn2)c2ccccc2)cc(Cl)c2cccnc12 (stereo not given) | – | inactive
16 | Cc1cc2c(s1)c1cnn(Cc3cccc([N+](=O)[O-])c3)c(=O)c1n2C | 2.95% | –
17 | CCn1cnc2c(NCc3cccnc3)nc(C#N)nc21 | -5.95% | –
18 | COc1ccc(C2Nc3ccccc3C(=O)N2Cc2ccco2)cc1CSc1c(C)cccc1C (stereo not given) | 2.5% | –
19 | COC1CC(=O)C23C(=O)NC(CC(C)C)C2C(C)C(C)=CC3/C=C(\C)CCC1O (stereo not given) | 0.0237% [at 28 µM] | –
20 | N#CN1CCC(N[S+](=O)([O-])c2cccc(F)c2)CC1 | 8.23% | –

Row | Compound | activity change, negative = inhibition | Potency
21 | FC(F)(F)c1cccc(-c2nc(NCc3ccc(-c4cccnc4)cc3)c3ccccc3n2)c1 | -13.6% | –
22 | O=C1CCCC2=C1C(c1ccncc1Br)N=C(Nc1nc3ccccc3o1)N2 (stereo not given) | – | inactive
23 | O=C(Nc1ccc(Cl)c(Cl)c1)Nc1nnc(C2CCCCC2)s1 | 4.61% | –
24 | O=C(Nc1cncc(-c2cccnc2)c1)c1cccs1 | -12.6% | –
25 | CC(=O)Nc1sc2c(c1-c1ccc3nsnc3c1)CCNC2 | -5.92% | –
26 | COc1ccccc1CNc1ccc(S(=O)(=O)Nc2nccs2)cc1 | 18.7% | –
27 | COC(=O)c1ccc(NC(=O)c2nc3ccccc3n(C)c2=O)cc1 | -2.5% | –
28 | O=c1c2ccccc2nc2sc(Nc3cccc(-c4ccncc4)c3)nn12 | -14.8% | –
29 | C=C1C(=O)OC2C1CCC1(C)C(O)CC=C(C)C21 (stereo not given) | -4.14% | –
30 | Cc1ccc(-c2cc(C(=O)Nc3cccc(Cl)c3)c3ccccc3n2)cc1C | 2.47% | –
31 | O=C(Nc1ccc(N2CCOCC2)c(C(F)(F)F)c1)Nc1nnc(-c2ccncc2)s1 | 17.1% | –
32 | N#Cc1cccc(-c2ccc(NC(=O)c3cccs3)cn2)c1 | -3.53% | –
33 | COc1ccc(C2Nc3ccccc3C(=O)N2Cc2ccco2)cc1COc1c(C(C)C)cccc1C(C)C (stereo not given) | -5.17% | –
34 | Cc1cc(N[S+](=O)([O-])c2cc3c(cc2Cl)CCC(=O)N3)ccc1Cl | -11.7% | –
35 | Fc1cc(Nc2nc(-c3ccncc3)nc3ccccc23)ccc1-n1cncn1 | – | inactive
36 | Nc1ccc(Cl)cc1C(=O)c1ccc[nH]1 | -7.09% | –
37 | O=C(CSc1nnc(-c2cccc([S+](=O)([O-])N3CCCC3)c2)n1-c1ccccc1)Nc1ccc2c(c1)OCCO2 | -3.67% | –
38 | O=C(Nc1ccc2ccccc2c1)Nc1nnc(-c2ccccc2F)s1 | 10.1% | –
39 | O=S(=O)(c1ccc2c(c1)OCCO2)N1CCN(S(=O)(=O)c2ccc(Cl)cc2F)CC1 | 6.94% | –
40 | O=C(OCC#CCSc1nnc(-c2cccc3ccccc23)o1)c1ccc(SC(F)(F)F)cc1 | 3.34% | –

The compounds below were run against Retinaldehyde dehydrogenase 3 (Homo sapiens) (UniProt P47895) (assay: qHTS for Inhibitors of the Aldehyde Dehydrogenase Family (ALDH1A3) Primary screen (AID 2061315;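 also: plate controls were DMSO vehicle for no effect and reference inhibitor for full effect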)). Settings: ALDH inhibition qHTS; series mostly up to 56 µM; activity change, negative = inhibition: at the top concentration.

Row | Compound | activity change, negative = inhibition | Potency
41 | Cn1nnnc1Sc1ncnc2scc(-c3ccccc3F)c12 | 7.23% | –
42 | O=C(O)CCc1cc(F)c(S(=O)(=O)N2CCN(S(=O)(=O)c3ccc4c(c3)OCCO4)CC2)cc1F | 3.33% | –
43 | CCCCN1C(=O)c2ccccc2NC1c1ccc(OC)c(COc2c(C)cc(NC(C)=O)cc2C)c1 (stereo not given) | -8.63% | –
44 | Cc1ccc(S(=O)(=O)Nc2ccccc2C(=O)Nc2ccc(-c3ccccc3)nc2)cc1 | -0.0212% | –
45 | O=C(Oc1cccnc1)c1cccs1 | 3.62% | –
46 | CCN1CCCC1Cn1c(-c2ccccc2)nc2c(NC3CCCCC3)nc(C)nc21 (stereo not given) | 7% | –
47 | O=S(=O)(c1ccc(C(F)(F)F)cc1)N1CCN(S(=O)(=O)c2ccc3c(c2)OCCO3)CC1 | -17.7% | –
48 | CN(C)c1cccc(-c2ncc(F)c(N3CCC(C(N)=O)CC3)n2)c1 | -0.171% | –
49 | C/C=C/C(=O)OC1/C=C/C(O)C(OC(C)=O)CCC(=O)OC1C (stereo not given) | -1.37% | –
50 | Fc1cnc(-c2ccccc2C(F)F)nc1NCc1ccc(-c2cccnc2)cc1 | -12.4% | –
51 | Cc1ccc(C)n1-c1cccc(-c2nn[nH]n2)c1 | 13.7% | –
52 | Cc1ccc(NS(=O)(=O)c2ccc3c(c2)CCC(=O)N3)cc1C | -3.9% | –
53 | CCOc1ccc(C(C)CNC(=O)c2cc3sccc3n2Cc2ccccc2)cc1OCC (stereo not given) | -2.24% | –
54 | Cc1ccccc1-c1ccc(NC(=O)c2cccs2)cn1 | -5.39% | –
55 | Oc1c(C(Nc2ccccn2)c2ccccc2)cc(Cl)c2cccnc12 (stereo not given) | – | inactive
56 | Cc1cc2c(s1)c1cnn(Cc3cccc([N+](=O)[O-])c3)c(=O)c1n2C | -1.3% | –
57 | CCn1cnc2c(NCc3cccnc3)nc(C#N)nc21 | -2.76% | –
58 | COc1ccc(C2Nc3ccccc3C(=O)N2Cc2ccco2)cc1CSc1c(C)cccc1C (stereo not given) | 1.94% | –
59 | COC1CC(=O)C23C(=O)NC(CC(C)C)C2C(C)C(C)=CC3/C=C(\C)CCC1O (stereo not given) | 1.24% [at 28 µM] | –
60 | N#CN1CCC(N[S+](=O)([O-])c2cccc(F)c2)CC1 | 6.01% | –

Row | Compound | activity change, negative = inhibition | Potency
61 | FC(F)(F)c1cccc(-c2nc(NCc3ccc(-c4cccnc4)cc3)c3ccccc3n2)c1 | -12.6% | –
62 | O=C1CCCC2=C1C(c1ccncc1Br)N=C(Nc1nc3ccccc3o1)N2 (stereo not given) | – | inactive
63 | O=C(Nc1ccc(Cl)c(Cl)c1)Nc1nnc(C2CCCCC2)s1 | -1.64% | –
64 | O=C(Nc1cncc(-c2cccnc2)c1)c1cccs1 | -19.7% | –
65 | CC(=O)Nc1sc2c(c1-c1ccc3nsnc3c1)CCNC2 | -12.1% | –
66 | COc1ccccc1CNc1ccc(S(=O)(=O)Nc2nccs2)cc1 | 1.01% | –
67 | COC(=O)c1ccc(NC(=O)c2nc3ccccc3n(C)c2=O)cc1 | -15.9% | –
68 | O=c1c2ccccc2nc2sc(Nc3cccc(-c4ccncc4)c3)nn12 | 2.18% | –
69 | C=C1C(=O)OC2C1CCC1(C)C(O)CC=C(C)C21 (stereo not given) | -19.9% | –
70 | Cc1ccc(-c2cc(C(=O)Nc3cccc(Cl)c3)c3ccccc3n2)cc1C | 1.19% | –
71 | O=C(Nc1ccc(N2CCOCC2)c(C(F)(F)F)c1)Nc1nnc(-c2ccncc2)s1 | -2.49% | –
72 | N#Cc1cccc(-c2ccc(NC(=O)c3cccs3)cn2)c1 | 9.59% | –
73 | COc1ccc(C2Nc3ccccc3C(=O)N2Cc2ccco2)cc1COc1c(C(C)C)cccc1C(C)C (stereo not given) | 1.69% | –
74 | Cc1cc(N[S+](=O)([O-])c2cc3c(cc2Cl)CCC(=O)N3)ccc1Cl | -11.6% | –
75 | Fc1cc(Nc2nc(-c3ccncc3)nc3ccccc23)ccc1-n1cncn1 | – | inactive
76 | Nc1ccc(Cl)cc1C(=O)c1ccc[nH]1 | 18% | –
77 | O=C(CSc1nnc(-c2cccc([S+](=O)([O-])N3CCCC3)c2)n1-c1ccccc1)Nc1ccc2c(c1)OCCO2 | 9.8% | –
78 | O=C(Nc1ccc2ccccc2c1)Nc1nnc(-c2ccccc2F)s1 | -7.69% | –
79 | O=S(=O)(c1ccc2c(c1)OCCO2)N1CCN(S(=O)(=O)c2ccc(Cl)cc2F)CC1 | 8.04% | –
80 | O=C(OCC#CCSc1nnc(-c2cccc3ccccc23)o1)c1ccc(SC(F)(F)F)cc1 | 3.51% | –
